The target in assay [1] is Acetylcholinesterase (Homo sapiens) (UniProt P22303). In words: Acetylcholinesterase (AChE) small molecule antagonists: colormetric cell-based qHTS assay (AID 1347395). Note: nearly all actives have a fitted effect of over 30% in size. Note: potency is the fitted concentration of half-maximal effect. The essentials: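 SH-SY5Y cells attached overnight, exposed to compound 30 min at 37 C, then given DTNB/acetylthiocholine; after 90 min at 37 C, colorimetric thiocholine read gives cellular AChE activity.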
Acetylcholinesterase (Homo sapiens), sequence (P22303 whole entry, looked up): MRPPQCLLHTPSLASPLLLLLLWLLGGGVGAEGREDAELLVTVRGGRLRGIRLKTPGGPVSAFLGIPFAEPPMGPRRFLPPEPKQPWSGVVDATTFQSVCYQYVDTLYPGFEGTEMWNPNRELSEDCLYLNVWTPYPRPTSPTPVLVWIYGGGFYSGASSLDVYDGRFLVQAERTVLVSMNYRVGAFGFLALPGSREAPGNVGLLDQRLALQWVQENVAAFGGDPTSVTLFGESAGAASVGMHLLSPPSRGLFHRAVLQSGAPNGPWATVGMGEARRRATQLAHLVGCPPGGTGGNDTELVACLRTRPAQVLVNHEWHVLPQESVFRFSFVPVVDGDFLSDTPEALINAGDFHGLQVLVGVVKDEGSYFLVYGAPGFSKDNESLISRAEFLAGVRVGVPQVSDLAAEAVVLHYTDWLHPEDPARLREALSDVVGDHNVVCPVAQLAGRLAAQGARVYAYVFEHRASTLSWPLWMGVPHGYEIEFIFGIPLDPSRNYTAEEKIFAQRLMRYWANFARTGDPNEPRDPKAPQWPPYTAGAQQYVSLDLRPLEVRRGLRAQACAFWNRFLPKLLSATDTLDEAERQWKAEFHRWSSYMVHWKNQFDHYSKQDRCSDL
(qHTS replaces the single test concentration by a dilution series.)

Assay [2] has the same target. In words: Acetylcholinesterase (AChE) small molecule antagonists: enzyme-based qHTS assay (AID 1347397). Note: nearly all actives have a fitted effect of over 55% in size. Note: potency is the fitted concentration of half-maximal effect. The note with it: Potency: AChE enzyme activity inhibition; outcome: AChE enzyme activity inhibition. The essentials: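 In this quantitative HTS, compounds from the Tox21 10K collection were preincubated 30 min at ambient temperature with recombinant human AChE dispensed at 50 mU/mL. Hydrolysis of acetylthiocholine was then followed for 10 min by DTNB colour development.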

Assay [3] has the same target. In words: Acetylcholinesterase (AChE) small molecule antagonists: fluorescence cell-based qHTS assay (AID 1347398). Note: nearly all actives have a fitted effect of over 50% in size. Note: potency is the fitted concentration of half-maximal effect. Conditions: Potency: AChE activity; outcome: AChE activity. Summed up: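 Cells (SH-SY5Y) attached overnight, were dosed with compound or DMSO vehicle for 30 min at 37 C, and then incubated 40 min at room temperature with acetylthiocholine and Thiolite Green; green fluorescence indexed AChE activity.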

For assay [4] the target is unchanged. Kind of assay: Acetylcholinesterase (AChE) small molecule antagonists: enzyme-based qHTS assay with human liver microsomes (AID 1347399). Note: nearly all actives have a fitted effect of over 60% in size. Conditions: Potency: qHTS inhibition; outcome: qHTS inhibition. Summed up:
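Recombinant human AChE (50 mU/mL in the enzyme mix) and human liver microsomes (0.25 mg/mL final) were preincubated with compound and NADPH (0.25 mg/mL final) for 30 min at 37 C. Acetylthiocholine/DTNB was then added; thiocholine was read colorimetrically after 10 min at room temperature.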

Molecules are shown by their SMILES. Results filed as inconclusive are left out. Active and inactive are the calls of the source. Calls come from the whole dose curve.
% is set by controls: 0 for no effect and ±100 for the full control effect.

On to `CC1=CC=C(C(C)C)CC1`, for which the Potency entry in assay [1], in assay [2], in assay [3] and in assay [4] was “inactive” throughout.
With `O=C(/C=C/c1ccc(O)c(O)c1)O[C@@H]1C[C@@](OC(=O)/C=C/c2ccc(O)c(O)c2)(C(=O)O)C[C@@H](O)[C@@H]1O`, the Potency result in assay [1], in assay [2], in assay [3] and in assay [4] was “inactive” in each case.
`CC(=O)CCc1ccc(O)cc1`: the Potency entry in assay [1], in assay [2], in assay [3] and in assay [4] was “inactive” each time.
Take `CCC(C)C(=O)OC` (centres undefined): the Potency entry in assay [1], in assay [2], in assay [3] and in assay [4] was “inactive” each time.
Turning to `OC[C@@H](O)[C@H](O)[C@@H](O)[C@@H](O)CO`, the Potency entry in assay [1], in assay [2], in assay [3] and in assay [4] was “inactive” throughout.
On to `Nc1ccc2ccccc2c1S(=O)(=O)O`, for which the Potency entry in assay [1], in assay [2], in assay [3] and in assay [4] was “inactive” each time.
Turning to `COc1ccc(NS(=O)(=O)c2ccc(N)cc2)nn1`, the Potency entry in assay [1], in assay [2], in assay [3] and in assay [4] was “inactive” throughout.
With `COc1cccc(O)c1O`, the Potency result in assay [1], in assay [2], in assay [3] and in assay [4] was “inactive” in each case.
Turning to `CCCCOC(=O)CCCCC(=O)OCCCC`, the Potency result in assay [1], in assay [2], in assay [3] and in assay [4] was “inactive” throughout.
As for `CCCCCCCC/C=C\CCCCCCCC(=O)N(CCO)CCO`, the Potency entry in assay [1], in assay [2] and in assay [4] was “inactive” each time. Besides, the Potency in assay [3] was 19.9 µM (active).
For `CN1CCN(C2=Nc3ccccc3Oc3ccc(Cl)cc32)CC1`, the Potency entry in assay [1], in assay [2], in assay [3] and in assay [4] was “inactive” each time.
For `CC(C)(C)NCCNC(C)(C)C`, the Potency entry in assay [1], in assay [2], in assay [3] and in assay [4] was “inactive” in each case.
Regarding `OCCN1CCOCC1`, the Potency entry in assay [1], in assay [2], in assay [3] and in assay [4] was “inactive” throughout.
Consider `C=C(C)C(=O)OCC(C)(C)COC(=O)C(=C)C`, for which the Potency result in assay [1], in assay [2], in assay [3] and in assay [4] was “inactive” throughout.
For `COc1cc(C(=O)OCCCN2CCCN(CCCOC(=O)c3cc(OC)c(OC)c(OC)c3)CC2)cc(OC)c1OC`, the Potency result in assay [1], in assay [2], in assay [3] and in assay [4] was “inactive” throughout.
On to `C=C(C)C(=O)OCC`, for which the Potency entry in assay [1], in assay [2], in assay [3] and in assay [4] was “inactive” each time.
Take `CCCCCCCCCCCC(=O)OCC`: the Potency entry in assay [1], in assay [2], in assay [3] and in assay [4] was “inactive” each time.
For the molecule `C=CC(C)(CCC=C(C)C)OC(=O)C(C)C` (centres undefined), the Potency result in assay [1], in assay [2], in assay [3] and in assay [4] was “inactive” in each case.
On to `CC(=O)Oc1cc2c(s1)CCN(C(C(=O)C1CC1)c1ccccc1F)C2` (centres undefined), for which the Potency entry in assay [1], in assay [2], in assay [3] and in assay [4] was “inactive” in each case.
`CC(C)=CCCC(C)C=O` (centres undefined): the Potency entry in assay [1], in assay [2], in assay [3] and in assay [4] was “inactive” throughout.
Turning to `COc1ccc2nc(NC(=O)Nc3ccccc3)sc2c1`, the Potency result in assay [1], in assay [2], in assay [3] and in assay [4] was “inactive” in each case.
With `O=C(c1ccco1)N1CCNCC1`, the Potency entry in assay [1], in assay [2], in assay [3] and in assay [4] was “inactive” each time.
As to `CCCCCCCCCCCCC1CO1` (centres undefined), the Potency entry in assay [1], in assay [2], in assay [3] and in assay [4] was “inactive” each time.
Consider `COC(=O)CCCCCCCCC(=O)OC`, for which the Potency result in assay [1], in assay [2], in assay [3] and in assay [4] was “inactive” in each case.
For the molecule `CCCCCCCC/C=C\CCCCCCCC(=O)N(C)CC(=O)O`, the Potency result in assay [1], in assay [3] and in assay [4] was “inactive” in each case. In assay [2], the Potency is 63.3 µM (active).
In the case of `CCCCOc1ccc(C(=O)CCN2CCCCC2)cc1`, the results for the Potency in assay [1], in assay [2] and in assay [3] were 12.3 µM (active), 27.5 µM (active) and 12.3 µM (active), respectively. The Potency result in assay [4] was “inactive”.
Regarding `CC(CSC(=O)c1ccccc1)C(=O)N1C[C@@H](Sc2ccccc2)C[C@H]1C(=O)O` (some centres undefined), in assay [1], the activity, negative = inhibition is 0.861% [at 23.6 µM] (inactive). The values for the activity change, negative = inhibition in assay [2], in assay [3] and in assay [4] were -0.415% [at 23.6 µM] (inactive), 13.2% [at 23.8 µM] (inactive) and 2.18% [at 23.6 µM] (inactive), respectively.
`C=CC(C)=CCC=C(C)C`: the Potency entry in assay [1], in assay [2], in assay [3] and in assay [4] was “inactive” in each case.
Take `CC(C)c1ccccc1`: the Potency result in assay [1], in assay [2], in assay [3] and in assay [4] was “inactive” each time.
As for `CN(Cc1ccc(C(C)(C)C)cc1)Cc1cccc2ccccc12`, the Potency result in assay [1], in assay [2], in assay [3] and in assay [4] was “inactive” in each case.
With `Nc1ccc2c(S(=O)(=O)O)cccc2c1S(=O)(=O)O`, the Potency entry in assay [1], in assay [2], in assay [3] and in assay [4] was “inactive” in each case.
On to `Cc1ccc2c(c1[N+](=O)[O-])C(=O)c1ccccc1C2=O`, for which the Potency in assay [1] was 0.781 µM (active); in assay [2] it was 1.39 µM (active); in assay [3] it was 0.392 µM (active). The Potency result in assay [4] was “inactive”.
In the case of `CC(C)(O)c1ccc(CNC(=O)c2cccnc2Oc2ccc(F)cc2)cc1`, the Potency entry in assay [1], in assay [2], in assay [3] and in assay [4] was “inactive” in each case.
Consider `CCCN(CCC)CCc1cccc2c1CC(=O)N2`, for which the Potency result in assay [1], in assay [2], in assay [3] and in assay [4] was “inactive” each time.
Turning to `CCC(=O)C(=O)CC`, the Potency result in assay [1], in assay [2], in assay [3] and in assay [4] was “inactive” in each case.
Regarding `CC1=NN(c2ccc(S(=O)(=O)O)cc2)C(=O)C1N=Nc1ccccc1` (centres undefined), the Potency result in assay [1], in assay [2], in assay [3] and in assay [4] was “inactive” throughout.
Consider `CCCCC(CC)(CO)CO`, for which the Potency entry in assay [1], in assay [2], in assay [3] and in assay [4] was “inactive” each time.
Turning to `[O-][n+]1ccc(Cl)cc1`, the Potency entry in assay [1], in assay [2], in assay [3] and in assay [4] was “inactive” each time.
As for `Cc1ccc(C(C)OC(=O)C2(C)CCC(C(=O)O)C2(C)C)cc1` (centres undefined), the Potency result in assay [1], in assay [2], in assay [3] and in assay [4] was “inactive” each time.
Take `CC(C)(C)C1CCCCC1=O` (centres undefined): the Potency entry in assay [1], in assay [2], in assay [3] and in assay [4] was “inactive” each time.
As to `CCCCCCCCCCCCCC=O`, in assay [1], the activity, negative = inhibition is 1.02% [at 10.5 µM] (inactive). The activity change, negative = inhibition in assay [2] was 0.138% [at 10.5 µM] (inactive); in assay [3] it was 1.81% [at 10.5 µM] (inactive); in assay [4], -0.486% [at 10.5 µM] (inactive).

The record behind these values is PubChem BioAssay (Tox21).
